# IL1B secr inh: inhibitors of inflammasome signaling (IL-1 beta secretion); hit rate 4.7% among 360,000; activity change, % at 57.5 µM; THP-1 LPS/ATP IL-1B secretion, AlphaLISA, 16 h; stronger effect = lower value; in the data active means activity change below about -50%; inconclusive means mostly about -30% to -49%
#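 THP-1 cells pretreated 1 hr with compounds (up to 57.5 uM final), then stimulated with LPS (250 ng/mL final) plus ATP (1.25 mM final); secreted IL-1B measured by AlphaLISA after 16 hr, decreased signal indicating inhibition.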
# D3 ag: activates the human D3 dopamine receptor; P35462; max activation, %; D3R DiscoveRx beta-arrestin cells, luminescence, 90 min; hit rate 0.58% among 410,000; in the data active means max activation above about 30%
# Target sequence (P35462 whole entry, looked up): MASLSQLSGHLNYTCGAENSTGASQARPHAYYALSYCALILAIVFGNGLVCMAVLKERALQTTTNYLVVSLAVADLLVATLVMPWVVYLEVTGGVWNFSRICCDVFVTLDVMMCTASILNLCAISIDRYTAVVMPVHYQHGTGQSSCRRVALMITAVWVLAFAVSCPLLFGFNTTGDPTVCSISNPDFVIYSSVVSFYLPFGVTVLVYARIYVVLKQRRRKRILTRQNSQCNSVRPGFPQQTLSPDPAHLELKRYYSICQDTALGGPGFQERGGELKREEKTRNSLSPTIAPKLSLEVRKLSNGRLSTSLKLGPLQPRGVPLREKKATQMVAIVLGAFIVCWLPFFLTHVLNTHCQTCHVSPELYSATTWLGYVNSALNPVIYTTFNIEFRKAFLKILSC
#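 Cells at 1500/well, incubated overnight, then treated with pinned compounds (dopamine as control) for 90 min at 37 degrees C. DiscoveRx reagent added for 30 - 60 minutes at room temperature; luminescence read.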
# DRD3 antagonist: D3 dopamine receptor (human) antagonism. P35462. D3R cells, DiscoveRx beta-arrestin luminescence, antagonist mode; stronger effect = lower value. max response, negative = inhibition, %. hit rate 2.5% among 360,000. AID 652054; in the data active means max response below about -50%; inconclusive means no clear call, values can overlap the other calls
#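 Cells plated overnight at 1500 cells/well, then exposed to library compounds with dopamine controls for 90 minutes at 37 degrees C. DiscoveRx reagent added for 30–60 minutes at room temperature; luminescence read, quantitative HTS format.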
# DT40 TDP1 CPT: DT40-hTDP1 cell growth loss with CPT; AID 686979; Potency, µM (top dose mostly 46.2 µM), actives largely listed as inhibitors; chicken DT40 Tdp1-/-;hTDP1 cells + 20 nM CPT, ATP luminescence, 48 h; hit rate 12% among 420,000; further: nearly all actives have a fitted effect of over 55% in size
#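 Cell growth measured by CellTiter-Glo luminescence after a minimum 48 h, 37 C compound exposure with 20 nM CPT in Tdp1-knockout DT40 cells stably expressing hTDP1, seeded 400/well; qHTS titration format.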
# TDP1 cell noCPT: qHTS for Inhibitors of human tyrosyl-DNA phosphodiesterase 1 (TDP1): qHTS in cells in absence of CPT; DT40 Tdp1-/- hTDP1 cells, no CPT, ATP luminescence, 48 h; Potency, µM (highest dose often 46.2 µM), usual class: inhibitors; hit rate 15% among 420,000; AID 686978, 2013; further: nearly all actives have a fitted effect of over 55% in size
#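 Luminescent ATP content (CellTiter-Glo) served as the growth readout. Knockout chicken DT40 cells expressing human TDP1 were exposed to compounds without camptothecin for a minimum 48 hr at 37 °C.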
# ClpP mod: qHTS Assay for Activators of ClpP. purified B. subtilis ClpP, FRET peptide cleavage, 20 min. hit rate 1.9% among 340,000. ATP-dependent Clp protease proteolytic subunit (Bacillus subtilis (strain 168)), P80244. Potency, µM (series often up to 57.5 µM); active means well fitted falling curve with a large enough effect; inconclusive means small, poorly fitted or top-dose-only effect; inactive means no such curve, though single readings can be large or run the other way; further: the source files actives as falling curves though it sought activators and does not explain the sign; nearly all actives have a fitted effect of over 65% in size
# Target sequence (P80244 whole entry, looked up): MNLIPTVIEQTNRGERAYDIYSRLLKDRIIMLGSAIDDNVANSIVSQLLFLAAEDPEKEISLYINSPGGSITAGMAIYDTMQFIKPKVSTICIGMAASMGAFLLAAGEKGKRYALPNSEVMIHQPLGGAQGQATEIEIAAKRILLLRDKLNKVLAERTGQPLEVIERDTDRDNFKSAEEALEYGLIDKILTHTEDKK
#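 Buffer: 100 mM Tris/HCl pH8, 100 mM KCl, 0.05% low protease BSA, 2.5% glycerol, 0.01% Tween-20. ClpP 10 microg/mL final; 20 min RT; delta FRET normalized to ADEP and DMSO controls.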
# A number is an active result; i = inactive; ? = inconclusive; nt = no result shown. Only some compounds are listed: those with a hit (about 21% of all), similar ones and a draw of the others. Unless noted, the call rests on the fitted dose curve; in most records, active means well fitted inhibition curve with a large enough effect; inconclusive means small, poorly fitted or top-dose-only effect; inactive means flat fitted curve, though single readings scatter.
SMILES,IL1B secr inh,D3 ag,DRD3 antagonist,DT40 TDP1 CPT,TDP1 cell noCPT,ClpP mod
Cc1ccccc1OCC(=O)NCC(c1ccc(Cl)cc1)N1CCCCC1 (stereo not drawn),nt,i,nt,20.6µM,13µM,i
CC(=O)Nc1ccc(NC(=O)C2Cc3c(-c4ccc(Cl)cc4)ccnc3O2)cc1 (stereo not drawn),i,i,i,i,i,i
COc1cc(=O)n2c(c1C(=O)NCc1ccco1)CCN(Cc1c(F)cccc1F)CC2,nt,nt,nt,i,i,nt
C#CCN(C[C@@H]1[C@@H](OC(=O)NC2CCCC2)[C@@H](OC(=O)NC2CCCC2)Cn2c(=O)ccc(=O)n21)S(=O)(=O)c1ccc(C)cc1,i,i,-64,2.6µM,2.3µM,i
Cc1noc(C)c1C(=O)N1CCC1(C)C(=O)NS(=O)(=O)c1ccc(Cl)cc1 (stereo not drawn),i,i,i,i,i,i
COc1ccc(CCNC(=O)C(=O)NCC2OCCN2S(=O)(=O)c2ccc3c(c2)OCCO3)cc1OC (stereo not drawn),i,i,i,?,?,i
CCCCCn1c(SCC#N)nc2cc(C(=O)NCC3CCCO3)ccc2c1=O (stereo not drawn),i,i,i,?,23µM,i
O=C(C[n+]1cc(-c2ccc(F)cc2)n2c1CCC2)c1cccs1,i,i,i,i,i,nt
COc1ccc(C2NC(=O)NC(C)=C2C(=O)OC2CCC(C)CC2)cc1 (stereo not drawn),-65,i,i,?,18µM,i
CN(C)c1ccc(/C=C/c2ccnc3ccccc23)cc1Cl,nt,nt,nt,?,10µM,i
O=C(/C=C/c1ccccc1)c1ccc2c3c(cccc13)CC2,-99,i,i,?,?,i
COc1ccc(-c2csc3ncnc(NCCO)c23)cc1,-81,i,i,?,?,i
CCCn1c(=O)[nH]c(=O)c2c1nc(-c1ccc(OC(F)F)c(OC)c1)n2CCOC,i,i,i,i,i,25µM
CC1(C(=O)NCC(F)(F)F)CCN1C(=O)Cc1ccc(-c2ccccc2)cc1 (stereo not drawn),i,i,i,15µM,?,i
C=CCn1c(SCC(=O)Nc2sccc2C(N)=O)nc2ccc(Cl)cc2c1=O,i,i,i,15µM,16µM,i
Cc1ccccc1C(=O)NCCCNC(=O)c1ccco1,i,i,i,i,i,nt
O=C(NCc1ccc(F)cc1)C1CCN(C(=O)c2cnn(-c3ccccc3)c2-n2cccc2)CC1,nt,i,nt,?,?,i
COC(=O)N/N=C/c1ccccc1Cl,i,i,i,i,i,i
CC(=O)NC(C)c1ccc(C(=O)CSc2nnc(C3CC3)n2C2CC2)cc1 (stereo not drawn),i,i,i,i,i,i
Cc1ccc(NC(=O)CSc2nnnn2C)cc1S(=O)(=O)N(C)C,i,i,i,i,i,i
CON(C)c1nc(OCCNC(=O)OCc2ccc(Cl)cc2Cl)nc(N(C)C)n1,i,i,i,16µM,8.2µM,i
COC(=O)c1c(-c2ccc(Br)cc2)csc1NC(=O)Cc1ccc(OC)c(OC)c1,i,i,i,?,10.3µM,i
C/C(=C\C(=S)Nc1ccccc1)Nc1ccc2ccccc2c1,i,i,i,18µM,?,35µM
Cc1nc(Nc2cccc(C(C)O)c2)c2nnn(Cc3ccc(F)cc3)c2n1 (stereo not drawn),i,i,i,?,?,i
COc1cc(C)c(S(=O)(=O)NCCCn2ccnc2)cc1C,i,i,i,15µM,18µM,i
SMILES,IL1B secr inh,D3 ag,DRD3 antagonist,DT40 TDP1 CPT,TDP1 cell noCPT,ClpP mod
O=c1c2ccccc2nc(/C=C/c2c[nH]c3ccccc23)n1-c1ccc([N+](=O)[O-])cc1,i,i,i,10.3µM,?,i
COc1ccc(NC(=O)CSc2nnnn2C2CCCCC2)cc1,i,i,i,i,i,nt
Cc1ccc(NC(=O)C(=O)NCc2ccc(/C=C(/C#N)C(=O)NCc3cccnc3)o2)cc1,i,i,?,?,i,i
FC(F)(F)c1nnc(-c2ccccc2)nc1Sc1ccccc1,-121,i,?,15µM,10µM,i
COc1ccccc1OC(C)C(=O)Nc1cccc(-c2nc3ccccc3o2)c1 (stereo not drawn),nt,i,nt,?,20.6µM,?
Cc1ccc(NC(=S)NNC(=O)c2ccccc2O)c(C)c1,i,i,i,23µM,13µM,nt
COc1ccc(/C=N/Nc2ccc([N+](=O)[O-])cc2)cc1O,-66,i,-53,?,?,nt
CCCCC(CC)C(=O)Nc1ncc([N+](=O)[O-])s1 (stereo not drawn),-79,i,i,?,?,i
COc1ccccc1C(CNC(=S)NCc1ccccc1)N1CCCC1 (stereo not drawn),i,i,i,i,?,nt
CC(C)(C)OC(=O)N(CCc1ccccc1)Cc1ccccc1OCc1ccc(NC(=O)C2CCC2)cc1,i,i,i,?,?,i
C=CCNCc1ccc(C(=O)NCCCCCCC)cc1[N+](=O)[O-],i,i,i,?,18.4µM,i
Cc1ccn2cc(C34CC5CC(CC(C5)C3)C4)nc2c1,i,i,i,?,?,nt
Cc1ccccc1CNC(=O)c1cccc(NC(=O)N2CCSc3ncccc32)c1,nt,i,nt,18µM,16µM,32µM
COc1ccc(-n2ccnc(NCCc3ccc(S(N)(=O)=O)cc3)c2=O)cc1Cl,nt,i,nt,i,?,i
Cc1cccc(-n2c(SCC(=O)N3CCN(c4ccccn4)CC3)nnc2N2CCOCC2)c1,i,i,i,i,i,i
CCOCCc1nn2c(=O)cc(COC(=O)Cc3ccccc3)nc2s1,nt,i,nt,i,i,i
Cc1cc(-c2ccnc(-n3ncc(C(=O)NCC4CCCN(C)C4)c3C3CC3)n2)c(C)s1 (stereo not drawn),nt,nt,nt,i,i,nt
CN(CCOc1cccc2ccccc12)Cc1ccccc1,i,i,-75.5,i,i,i
CCN(CC)CCNC(=O)C(=O)NCC1OCCN1S(=O)(=O)c1ccc([N+](=O)[O-])cc1 (stereo not drawn),i,i,i,?,i,i
COc1ccc(C2Nc3ccccc3C(=O)N2Cc2ccccc2)cc1COc1ccc([N+](=O)[O-])cc1 (stereo not drawn),nt,nt,nt,?,?,i
COc1ccc(C(=O)Nc2ccc(N3CCOCC3)cc2)cc1S(=O)(=O)N1CCCC1,i,i,i,i,i,i
O=S(=O)(c1ccccc1)[C@@]1(c2ccccc2)C[C@@H]2ON=C(c3cccc(Br)c3)[C@@H]2C1,i,i,i,4.61µM,3.66µM,i
C/C(=N\NC(=O)c1ccc(NS(=O)(=O)c2cccs2)cc1)c1ccc(C(C)(C)C)cc1,i,i,i,7.3µM,9.2µM,nt
O=C(CSc1nc2c([nH]c3ccccc32)c(=O)n1-c1ccccc1)N1CCCCC1,nt,i,nt,i,i,i
